Data published in PubChem BioAssay (NCATS).
Records with an inconclusive call do not appear. The source made the active and inactive calls. The call rests on the fitted dose curve; in most records, active means well fitted inhibition curve with a large enough effect; inconclusive means small, poorly fitted or top-dose-only effect; inactive means flat fitted curve, though single readings scatter.

These compounds were tested on KB-3-1 (assay: Cytotoxic Profiling of Annotated Libraries Using Quantitative High-Throughput Screening (AID 1296008; further: nearly all actives have a fitted effect of over 60% in size)). Settings: Five cell lines viability, CellTiter-Glo ATP luminescence, 48-72 h; max response: stronger effect = lower value.
Procedure, shortened: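 Compounds were pin-transferred onto cells and incubated 48 or 72 hr at 37 degree Celsius, 95% humidity. CellTiter-Glo was added, plates sat 10 min at room temperature, then ATP-coupled luminescence was imaged as the viability read-out.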
On the % scale 0 is the no-effect control and ±100 the full control effect; potency means the concentration at half of the fitted maximal effect.

Compound | max response | Potency
CCN(CC)CCOC(=O)c1cccnc1 | 21.6% (inactive) | –
O=C(NNCS(=O)(=O)O)c1ccncc1 | -1.07% (inactive) | –
CCCCCCCCCCCCCCCCOCCOCCOCCOCCOCCOCCOCCOCCOCCOCCOCCOCCOCCOCCOCCOCCOCCOCCOCCOCCO | -16.1% (inactive) | –
OCCN1CCN(CC/C=C2/c3ccccc3Sc3ccc(Cl)cc32)CC1 | 6.68% (inactive) | –
CN[C@@H]1[C@@H](O[C@H]2O[C@H](CO)[C@@H](N)[C@H](O)[C@H]2O)O[C@H]2C[C@@H](N)[C@@H](O[C@H]3[C@H](O)[C@@H](O)[C@H](N)C[C@@H]3N)O[C@@H]2[C@@H]1O | 9.56% (inactive) | –
O=[n+]1ccn([O-])c2ccccc21 | -0.645% (inactive) | –
CC(=O)Oc1cc(C(F)(F)F)ccc1C(=O)O | 0.097% (inactive) | –
O=C(O)[C@H]1CN(C/C=C/P(=O)(O)O)CCN1 | 9.65% (inactive) | –
O=C(O)/C=C/C(=O)Nc1ccc(S(=O)(=O)Nc2nccs2)cc1 | -6.18% (inactive) | –
Nc1nc(=O)n([C@@H]2CS[C@H](CO)O2)cc1F | 6.08% (inactive) | –
O=C(O)c1ccc(NC(=O)[C@H](Cc2ccc(O)cc2)NC(=O)c2ccccc2)cc1 | 7.82% (inactive) | –
CSCCC(N)C(=O)O (configuration not stated) | 3.08% (inactive) | –
CC(C)[C@@H]1CC[C@@H](C)C[C@H]1O | -7.15% (inactive) | –
CC(=O)N[C@@H](C=O)[C@@H](O)[C@H](O)[C@H](O)CO | 2.45% (inactive) | –
CC(CN(C)C)CN1c2ccccc2Sc2ccc(C(F)(F)F)cc21 (configuration not stated) | -6.33% (inactive) | –
CC(=O)Nc1ccc(OC(=O)c2ccccc2O)cc1 | -18% (inactive) | –
CCOc1ccc(S(=O)(=O)O)c2cccnc12 | 5.36% (inactive) | –
CCN1\C(=C/C=C/C=C/c2sc3ccccc3[n+]2CC)Sc2ccccc21 | – | 9.2 µM (active)
COC(=O)C(CN)c1c[nH]c2ccc(OC)cc12 (configuration not stated) | 9.41% (inactive) | –

Compound | max response | Potency
CN1CCN(C(c2ccccc2)c2ccc(Cl)cc2)CC1 (configuration not stated) | 0.99% (inactive) | –
CC(C)(C)NCC(O)CSc1nc(-c2ccc(C(N)=O)s2)cs1 (configuration not stated) | 15.3% (inactive) | –
O=C(O)C1=C(CSc2nnnn2CS(=O)(=O)O)CS[C@@H]2[C@H](NC(=O)[C@H](O)c3ccccc3)C(=O)N12 | 3.59% (inactive) | –
NC(Cc1ccccc1)C(=O)O (configuration not stated) | 4.99% (inactive) | –
C[C@]12CC[C@@H]3c4ccc(O)cc4CC[C@H]3[C@@H]1CC[C@@H]2OP(=O)(O)O | -26.5% (inactive) | –
CO[C@H]1C[C@H](O[C@@H]2/C(C)=C/C[C@@H]3C[C@@H](C[C@]4(CC[C@H](C)[C@@H](C5CCCCC5)O4)O3)OC(=O)[C@@H]3C=C(C)/C(=N/O)[C@H]4OC/C(=C\C=C\[C@@H]2C)[C@]43O)O[C@@H](C)[C@@H]1O | -1.21% (inactive) | –
O=C1NC(=O)[C@H]2[C@@H]1[C@@H]1C=C[C@H]2C1 | -8.53% (inactive) | –
O=C(O)[C@@H]1C[C@H](CP(=O)(O)O)CCN1 | 23.4% (inactive) | –
CC(=O)c1ccc2c(c1)N(CCCN1CCN(CCO)CC1)c1ccccc1S2 | 1.1% (inactive) | –
O=C1c2ccccc2CN2C(=O)c3ccccc3CN12 | 1.75% (inactive) | –
O=C1CC[C@@H](C(=O)N[C@H]2C[C@@H]2c2ccccc2)N1 | -13% (inactive) | –
CCC(=O)c1ccc2c(c1)N(CCCN1CCN(CCO)CC1)c1ccccc1S2 | -13.4% (inactive) | –
CCN(CC)CCOc1ccccc1OC | 3.77% (inactive) | –
N#Cc1ccc2c(c1)N(CCCN1CCC(O)CC1)c1ccccc1S2 | 1.4% (inactive) | –
NC[C@H]1O[C@H](O[C@H]2[C@H](O)[C@@H](O[C@H]3O[C@H](CO)[C@@H](O)[C@H](N)[C@H]3O)[C@H](N)C[C@@H]2N)[C@H](N)C[C@@H]1O | -4.68% (inactive) | –
CC(O)CN(C)C (configuration not stated) | -6.37% (inactive) | –
CO/N=C(\C(=O)N[C@@H]1C(=O)N2C(C(=O)[O-])=C(C[n+]3cccc4c3CCC4)CS[C@H]12)c1csc(N)n1 | -1.98% (inactive) | –
c1ccc2c(c1)Sc1ccccc1N2CCN1CCCC1 | -12.7% (inactive) | –
